Reference: PubChem BioAssay
Values without a mark were called inactive. Activity calls are given as the source filed them.

assay: basal CRE-LacZ reporter activity in PC12 – cell-based, unstimulated, primary screen (AID 1145); settings: no forskolin, luminescence, 4.5 h, higher = more signal, called active from +8 up or from −8 down

SMILES | z-score
C=CCNC(=O)[C@H]1[C@@H]2C(=O)O[C@@H](c3ccccc3)[C@@H](c3ccccc3)N2[C@@H](c2ccccc2OCCO)[C@]12C(=O)N(C(=O)OCCOC)c1ccc(C#CCC(C(=O)OC)C(=O)OC)cc12 | 0.775
CC(=O)NCCCC[C@@H]1NC(=O)[C@@H]2C[C@H](C(=O)NCCCCCCN(C)C)[C@H](c3ccc(O)cc3)N2C1=O | 0.0043
O=C(NCC(O)CO)[C@]1(Cc2ccccc2)N=C(c2ccc(OCCCO)cc2)O[C@@H]1c1ccccc1 (stereo partly specified) | 0.171
C[C@H]1NC(=O)[C@@H](C)NC(=O)[C@@]23C(=O)N[C@@H](Cc4ccccc4)C2[C@H](C)[C@@]2(C)O[C@H]2C3/C=C/C/C=C\CNC1=O (stereo partly specified) | 3.4
CC(C)N1CC=CC23O[C@@H]4/C=C\CCCOC(=O)C4[C@H]2C(=O)N(CCO)[C@@H]3C1=O (stereo partly specified) | -0.358
C=CC[C@]1(C(=O)O)N=C(c2ccc(OCCCO)cc2)O[C@H]1c1ccccc1 | 1.38
CC(C)CNC(=O)[C@@]1(C)c2ccccc2C(=O)N(Cc2ccc(OC(F)(F)F)cc2)[C@H]1c1ccc(CO)cc1 | 0.0279
CO[C@H]1COC(=O)[C@H](Cc2ccccc2)NC(=O)CC=C[C@@H](C)[C@H](OC)COC(=O)CC=C[C@@H]1C | -0.567
C=C(COC)/C(=C/C[C@@H](OC(=O)c1ccncc1)c1ccc(OCCO)cc1)c1cc(C(=O)OC)ccc1OC | 9.09 (active)
CSCC[C@@H]1NC(=O)CC=C[C@@H](C)COC(=O)[C@H](CCSC)NC(=O)CC=C[C@@H](C)COC1=O | -0.389
O=C1OCC=C[C@H]2OC34C=CCN(Cc5ccccc5)C(=O)[C@H]3N(CCCCCO)C(=O)[C@@H]4[C@@H]12 (stereo partly specified) | -0.354
Cc1ccc(S[C@]2(C(=O)NCCN3CCOCC3)CC(=O)N(C3Cc4ccccc4C3)[C@@H]2c2ccc(CO)cc2I)cc1 | 0.531
COC(=O)C[C@H]1O[C@]2(C(=O)N(C)c3ccccc32)[C@@H](C)[C@@H]1[Si](C)(C)c1ccc(OC)cc1 | 2.23
CC/C=C/C(=O)N(C[C@@H]1CCCO1)[C@@H]1CC(C(=O)NCCO)=C[C@H](Oc2c(I)cc(CO)cc2OC)[C@H]1O | 0.858
C=C[C@H](OC)[C@@H](OC(=O)Nc1ccc(SC)cc1)c1ccc(OC)c(O)c1 | -0.113
CN1C2C=C(c3ccc(CO)cc3)C(C3C(=O)N(C(N)=O)C(=O)C32)C1c1cccs1 (stereo unspecified) | 2.09
C=CCN(C(=O)C1N(c2ccc(CCO)cc2)C(=O)C2C(C(=O)O)C3C=CC21O3)C(C)(C)C (stereo unspecified) | -0.623
C=CCC1=C[C@H]2[C@H]([C@@H]3C=C[C@]2(CC=C)C(=O)[C@]32CO2)[C@@]2(CO2)C1=O | 2.21
Cc1ccc(S[C@]2(C(=O)O)CC(=O)N(Cc3ccccc3)[C@@H]2c2ccc(CO)cc2)cc1 | -0.412
CCCNC(=O)[C@@H]1c2ccccc2C(=O)N(Cc2cc(F)cc(C(F)(F)F)c2)[C@H]1c1ccc(CO)cc1 | -0.529
O=C1c2ccccc2[C@](Cc2ccccc2I)(C(=O)O)[C@H](c2ccc(CO)cc2)N1C1CCCCC1 | 0.001
[N-]=[N+]=NCc1ccccc1C[C@]1(C(N)=O)N=C(c2ccc(OCCCO)cc2)O[C@H]1c1ccccc1CN=[N+]=[N-] | 1.08
CO[C@H]1COC(=O)[C@H](C)NC(=O)CC=C[C@@H](C)[C@H](NS(=O)(=O)c2ccc(C)cc2)COC(=O)[C@@H](OCc2ccccc2)C=C[C@@H]1C | 1.06
COC(=O)c1c(CC[C@@H](CO)NC(=O)N[C@H](Cn2cc(-c3cncn3C)nn2)C(C)C)oc(C(C)=O)c1C(=O)OC | 1.01
C=C(COC)/C(=C/C[C@@H](OC(C)=O)c1cccc(OCCO)c1)c1cc(C(=O)OC)ccc1OC | 4.69
CC(C)[Si]1(C(C)C)O[C@@H](c2ccccc2)c2cc(C3CC3)nc(-c3ccc(Oc4ccccc4)cc3)c21 | 0.0176
